# How the values were obtained:
# Experiment in all cases: PBM binding z-score (relative to random genomic background probes); higher = stronger binding; sequences stand for … in GC…GCGATTGACAGCGTAGAATGAAGG
# [1] = test system: FXR:RXRa (NR concentration 270 nM, RXRa partner concentration 90 nM)
# How it was run: (§1)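 Antibodies against each partner of ligand-free nuclear receptor dimers (one per run) detected binding on custom Agilent 4×180K protein-binding microarrays after 1 h incubation. The double-stranded probes had 34-nt variable regions carrying direct-repeat seeds, single-nucleotide variants, half-site ablations and random human genomic background sequences. Binding z-scores, from regression-normalized fluorescence, use the random background probes as reference.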
# [2] = test system: LXRa:RXRa (NR concentration 270 nM, RXRa partner concentration 90 nM)
# How it was run: as §1
# [3] = test system: LXRa homodimer (NR concentration 270 nM)
# How it was run: as §1
# [4] = test system: LXRb:RXRa (NR concentration 270 nM, RXRa partner concentration 90 nM)
# How it was run: as §1
# [5] = test system: LXRb homodimer (NR concentration 270 nM)
# How it was run: as §1
# [6] = test system: PPARa:RXRa (NR concentration 270 nM, RXRa partner concentration 90 nM)
# How it was run: as §1
# [7] = test system: PPARg:RXRa (NR concentration 180 nM, RXRa partner concentration 90 nM)
# How it was run: as §1
# [8] = test system: PPARg:RXRa 270nM:90nM, anti-RXR (NR concentration 270 nM, RXRa partner concentration 90 nM)
# How it was run: as §1
# [9] = test system: PPARg:RXRa 30nM:10nM, anti-RXR (NR concentration 30 nM, RXRa partner concentration 10 nM)
# How it was run: as §1
# [10] = test system: PPARg:RXRa 90nM:30nM, anti-RXR (NR concentration 90 nM, RXRa partner concentration 30 nM)
# How it was run: as §1
Sequence,PBM binding z-score [1],PBM binding z-score [2],PBM binding z-score [3],PBM binding z-score [4],PBM binding z-score [5],PBM binding z-score [6],PBM binding z-score [7],PBM binding z-score [8],PBM binding z-score [9],PBM binding z-score [10]
ATATGTAGGTTAGCTGGGGTCATTTAGACTAGGC,4.36,5.92,3.36,4.92,1.13,5.22,5.68,5.12,2.41,4.22
CATACAGGGTGAGCTAGGCCAGAGTAGGGACGGC,0.0783,-0.27,-0.348,-0.501,-0.241,0.234,0.608,-0.129,-0.308,-0.186
CAGCCTTGGTCAGGGCCAGTATAGGAGGAACGTT,-0.896,-0.936,-0.824,-0.976,-1.46,-0.531,-0.0449,-0.51,-0.686,-0.517
CCTCGGAGGACACAAGGTCAGAGCTGTCCGCTTT,1.95,2.18,0.422,1.25,-0.693,2.17,0.424,1.15,-0.626,0.468
TCTTGTAGATCAACCAGGTTAAGAAAGCCTGAGT,0.429,0.506,-0.188,0.429,-0.277,0.901,-0.376,1.51,2.7,2.07
CGAACTAGGTCAAGAGGTCAAAGTCCGCTTCCCG,7.13,6.37,6.49,5.6,1.59,6.58,10.1,7.94,7.44,8.35
CATACAGGGTCAGCCAGGCCAGAGTAGGGACGGC,4.87,3.33,-0.255,2.24,0.282,4.45,3.65,3.21,0.666,2.01
CCTGCTAGGTCATGGTCAGCTGATCTACAGTATG,4.51,2.68,-0.139,2.21,-0.492,3.96,3.02,3.1,0.862,2.09
TCGAGTAGCTTAGGGGCATTCAGAATGGCGTCGA,-0.301,-0.0309,-0.497,0.0994,-1.06,0.246,-0.362,0.211,0.569,0.263
GATACAGGGTCAGCTAGAGGCCAGATTATGGAAA,4.25,2.85,-0.166,2.68,-0.373,4.42,3.59,3.18,0.899,1.88
CAAACTAGGTCACATAGGTCAAAGTCCGTGCGTA,6.12,5.33,4.86,5.05,1.48,5.74,9.47,7.44,6.05,7.51
TCGAGTATGTTAGGGGCATTCAGAATGGCGTCGA,0.201,0.198,-0.264,0.596,-0.345,0.669,0.0373,0.882,0.884,1.02
CAAACTAGGTCACAGAGGTAAAAGTCCGTGCGTA,4.42,3.37,0.644,2.58,0.501,5.38,9.21,7.63,5.5,7.27
GCATATAGGTAATACAAGGTGAAAGACCGATTGT,1.32,2.31,0.0608,0.571,-0.236,1.46,1.65,1.57,0.368,0.978
TGAATGAGGTTATAAGATCAGAGAACGTTGCAAA,1.28,1.23,-0.332,0.897,-0.296,2.62,1.45,1.83,1.04,1.35
CAAACTATGTCAAAGGTCAAAGTCGAGCCAACCA,6.52,6.3,5.11,5.79,2.93,7.19,11.9,10.2,10.4,11.8
ACAGACAGGTGATGAAGGAAACTCAGGCTATCAT,0.101,-0.0621,-0.0645,-0.383,-0.211,0.0161,0.66,-0.12,0.224,-0.159
GATGCAGGGTCAGCTAGAGGCCAGAGTATGGAAA,4.25,2.59,-0.565,2.29,-0.68,4.37,2.67,2.66,0.448,1.74
CGTCCAAGGTCATTGCTAGGTCAGTGAAAGCATT,6.96,5.75,3.09,4.57,1.37,5.32,3.8,5.08,1.55,3.62
TCTATTAGTTGAAGGGCAACCCACGAGTCCGTTT,0.7,1.04,0.728,1.18,0.631,1.08,0.343,2.04,3.83,2.89
CCAGACAAGTGAGAAGGTAACTCAGCCTCGATTA,-0.1,0.185,0.265,0.312,0.105,-0.0657,0.295,-0.204,-0.274,-0.419
CTAACTAGGTCATCCAGGACAGTGAATACATTGA,4.13,3.08,1.1,2.34,0.444,5.16,8.66,7.07,4.48,7.08
ACTGTTAGTTGAGACGAGGGCAACCGATAGGTTG,0.919,0.0939,-0.0594,0.0493,0.747,0.275,0.412,-0.13,-0.0644,0.0713
CTTCCAAGGTCATAGGAGGTCAGTGAAGACAGAT,7.67,7.56,6.46,6,1.51,6.02,5.71,6.17,2.87,4.89
ATCTCTAGGTCAAGTTCAGTGAAAGATCGATAGA,5.11,5.65,4.79,3.98,3.26,4.74,5.82,5.4,2.79,4.77
